Several values for one entry are separate records, joined by “and”; a condition that tells them apart may be missing. Identical values can stand only once. Records with an inconclusive call do not appear. Entries that show only a call come without a potency. A structure can be active in one record and inactive in another. Activity calls are given as the source filed them. Unless noted, calls follow the shape of the full dose curve. Residues, ends and D or L forms follow the SMILES beside them.

One assay can be described thus: qHTS assay to identify small molecule agonists of H2AX (AID 1224845; active = well fitted activation curve with a large enough effect in the signal ratio in the repeat runs, not every such curve was filed as active; the % refers to the signal ratio). The conditions noted are these: CHO-K1 phospho-H2AX Ser139 HTRF, 3 h; series mostly up to 154 µM. The gist of the method: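 Phospho-H2AX Ser139 measured by HTRF (ex 320 nm; em 665 and 620 nm) after 24 hr antibody incubation. Compounds, 15 concentrations, 0.76% DMSO, were applied to CHO-K1 cells for 3hr at 37C before lysis.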
As for `NC(=O)c1ccccc1O`, the molecule was called inactive.
On to `CC1(C)[C@@H]2CC[C@@]1(C)C(=O)C2`, for which the outcome was inactive.
On to `Cc1cc(=O)n(-c2ccccc2)n1C`, for which the outcome was inactive.
As for `CCOc1ccc(NC(=O)CC(C)O)cc1` (stereo not drawn), the molecule was classed as inactive.
On to `NC(=O)c1cnccn1`, for which the call was inactive.
`O=c1ccc2ccccc2o1`: the molecule was called inactive.
With `Cc1noc(NS(=O)(=O)c2ccc(N)cc2)c1C`, the call was inactive.
`Cc1cc(=O)[nH]c(=S)[nH]1`: the outcome was inactive.
Same read-out and setting: next, `Cc1ccccc1C(OCCN(C)C)c1ccccc1` (stereo not drawn): “inactive”; `O=S(=O)(O)c1ccc2cc(O)ccc2c1`: “inactive”.

A further assay is described as follows: qHTS assay to identify small molecule agonists of the hypoxia (HIF-1) signaling pathway (AID 1224846; active = well fitted activation curve with a large enough effect in the signal ratio in the repeat runs, not every such curve was filed as active; the % refers to the signal ratio). Conditions: HRE-bla ME-180 cells, beta-lactamase ratio, 17 h; series mostly up to 76.8 µM. The gist of the method: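 ME-180 HRE-bla reporter cells; compounds in DMSO, 17 h at 37C; read-out beta-lactamase via CCF4-AM FRET.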
For orientation: Quantitative high-throughput screening tests each substance at several concentrations.
As to `Nc1ccc(C(=O)O)cc1`, the result was inactive.
For `O=c1cc[nH]c(=S)[nH]1`, the result was inactive.
As to `C/C=C/c1ccc(OC)cc1`, the outcome was inactive.
The same measure, in the same setting: the same measure for `CCCCC1C(=O)N(c2ccccc2)N(c2ccccc2)C1=O`: “inactive”; for `O=C(O)CCC(=O)O`: “inactive”.
On to `CC(=O)Nc1nnc(S(N)(=O)=O)s1`, for which the outcome was inactive.
For the molecule `COC(=O)[C@H](Cc1ccccc1)NC(=O)[C@@H](N)CC(=O)O` (H-Asp-Phe-OMe), the outcome was inactive.
For the molecule `CCCC(CCC)C(=O)O`, the result was inactive.
Take `CC(=O)OCC(COC(C)=O)OC(C)=O`: the result was inactive.
Regarding `OC(Cn1cncn1)(Cn1cncn1)c1ccc(F)cc1F`, the outcome was inactive.
As to `C1N2CN3CN1CN(C2)C3`, the outcome was inactive.
On the same count and under the same terms, next, `O=C1CN(/N=C/c2ccc([N+](=O)[O-])o2)C(=O)N1`: “inactive”; `CCCCOC(=O)CC(CC(=O)OCCCC)(OC(C)=O)C(=O)OCCCC`: “inactive”.
On to `CCCCC(CC)COC(=O)/C=C/c1ccc(OC)cc1` (stereo not drawn), for which the result was inactive.
`CC(C)(Oc1ccc(C2CC2(Cl)Cl)cc1)C(=O)O` (stereo not drawn): the result was inactive.
As for `OCCc1ccccc1`, the outcome was inactive.
On to `NC(=O)c1ccccc1O`, for which the outcome was inactive.
As for `CC1(C)[C@@H]2CC[C@@]1(C)C(=O)C2`, the result was inactive.
Turning to `CCOc1ccc(NC(=O)CC(C)O)cc1` (stereo not drawn), the result was inactive.
As to `O=c1ccc2ccccc2o1`, the outcome was inactive.
Consider `Cc1noc(NS(=O)(=O)c2ccc(N)cc2)c1C`, for which the outcome was inactive.
As for `Cc1cc(=O)[nH]c(=S)[nH]1`, the outcome was inactive.
As for `O=S(=O)(O)c1ccc2cc(O)ccc2c1`, the outcome was inactive.

A short description of a further assay: qHTS assay to identify small molecule agonists of H2AX - cell viability counter screen (AID 1224847). Also: top concentration of the series differs between compounds; nearly all actives have a fitted effect of over 30% in size. The conditions noted are these: CHO-K1 viability, CellTiter-Glo luminescence, 3 h; series mostly up to 154 µM. The method, boiled down:
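Quantitative HTS viability measurement: CHO-K1 wild-type cells in serum (10% FBS) medium, short 3 hr drug exposure at 37C with 0.76% DMSO, CellTiter-Glo luminescent detection.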
Take `C[C@]12C=CC(=O)C=C1CC[C@@H]1[C@@H]2[C@@H](O)C[C@@]2(C)[C@H]1CC[C@]2(O)C(=O)CO`: the molecule was called inactive.
Same read-out and setting: the same measure for `CC(=O)NS(=O)(=O)c1ccc(N)cc1`: “inactive”.
Consider `Nc1ccc(C(=O)O)cc1`, for which the call was inactive.
`O=c1cc[nH]c(=S)[nH]1`: the call was inactive.
On to `C/C=C/c1ccc(OC)cc1`, for which the molecule was classed as inactive.
In the case of `CCCCC1C(=O)N(c2ccccc2)N(c2ccccc2)C1=O`, the molecule was called inactive.
For the molecule `Cc1ccc(C)c(OCCCC(C)(C)C(=O)O)c1`, the molecule was called inactive.
With `O=C(O)CCC(=O)O`, the molecule was called inactive.
For `CC(=O)Nc1nnc(S(N)(=O)=O)s1`, the molecule was classed as inactive.
`COC(=O)[C@H](Cc1ccccc1)NC(=O)[C@@H](N)CC(=O)O` (H-Asp-Phe-OMe): the outcome was inactive.
Still for that read-out and setting: next, `CCCC(CCC)C(=O)O`: “inactive”; `COc1ccc2[nH]cc(CCNC(C)=O)c2c1`: “inactive”; `CC(=O)OCC(COC(C)=O)OC(C)=O`: “inactive”.
`Cn1c(=O)c2[nH]cnc2n(C)c1=O`: the result was inactive.
Consider `Nc1ccc(S(=O)(=O)c2ccc(N)cc2)cc1`, for which the molecule was classed as inactive.
`OC(Cn1cncn1)(Cn1cncn1)c1ccc(F)cc1F`: the outcome was inactive.
Consider `C1N2CN3CN1CN(C2)C3`, for which the outcome was inactive.
With `CCCN(CCC)S(=O)(=O)c1ccc(C(=O)O)cc1`, the call was inactive.
Same read-out and setting: next, `NNC(=O)c1ccncc1`: “inactive”.
Regarding `Cn1cc[nH]c1=S`, the outcome was inactive.
Same read-out and setting: next, `O=C1CN(/N=C/c2ccc([N+](=O)[O-])o2)C(=O)N1`: “inactive”.
Still for that read-out and setting: next, `CCCCOC(=O)CC(CC(=O)OCCCC)(OC(C)=O)C(=O)OCCCC`: “inactive”; `CCCCC(CC)COC(=O)/C=C/c1ccc(OC)cc1` (stereo not drawn): “inactive”.
Take `CC(C)(Oc1ccc(C2CC2(Cl)Cl)cc1)C(=O)O` (stereo not drawn): the molecule was classed as inactive.
As for `OCCc1ccccc1`, the molecule was classed as inactive.
The same measure, in the same setting: next, `NC(N)=NC(=O)c1nc(Cl)c(N)nc1N`: “inactive”.
As for `NC(=O)c1ccccc1O`, the molecule was classed as inactive.
In the case of `CC1(C)[C@@H]2CC[C@@]1(C)C(=O)C2`, the call was inactive.
Consider `Cc1cc(=O)n(-c2ccccc2)n1C`, for which the call was inactive.
Turning to `CCOc1ccc(NC(=O)CC(C)O)cc1` (stereo not drawn), the molecule was classed as inactive.
Regarding `NC(=O)c1cnccn1`, the outcome was inactive.
On to `O=c1ccc2ccccc2o1`, for which the outcome was inactive.
Still for that read-out and setting: the same measure for `Cc1noc(NS(=O)(=O)c2ccc(N)cc2)c1C`: “inactive”; for `Cc1cc(=O)[nH]c(=S)[nH]1`: “inactive”; for `Cc1ccccc1C(OCCN(C)C)c1ccccc1` (stereo not drawn): “inactive”.
As to `O=S(=O)(O)c1ccc2cc(O)ccc2c1`, the result was inactive.

Another assay is described as follows: qHTS assay to identify small molecule antagonists of the estrogen related receptor (ERR) signaling pathway from Tox21 library (AID 1224848; active = well fitted inhibition curve with a large enough effect in the repeat runs; also: nearly all actives have a fitted effect of over 50% in size; also: potency is read from the fitted curve at half-maximal effect). Conditions: ERR reporter cell line, luciferase antagonist mode, 18 h; series mostly up to 92.4 µM. The method, boiled down: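 Luciferase luminescence (ONE-Glo, 30 min room temperature) was the read-out. Cells of the NTP-supplied ERR line, 2,000 per well, were given 6 h at 37 C before compound addition in DMSO and 18 h exposure at 37 C.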
`O=c1cc[nH]c(=S)[nH]1`: the Potency entry is “inactive”.
On the same count and under the same terms, the same measure for `CCCCC1C(=O)N(c2ccccc2)N(c2ccccc2)C1=O`: 61.1 µM (active) and inactive; for `O=C(O)CCC(=O)O`: “inactive”.
For the molecule `COc1ccc2[nH]cc(CCNC(C)=O)c2c1`, the Potency entry was “inactive”.
The same measure, in the same setting: next, `CC(=O)OCC(COC(C)=O)OC(C)=O`: “inactive”; `OC(Cn1cncn1)(Cn1cncn1)c1ccc(F)cc1F`: “inactive”; `CCCN(CCC)S(=O)(=O)c1ccc(C(=O)O)cc1`: “inactive”.
On to `NNC(=O)c1ccncc1`, for which the Potency entry is “inactive”.
As to `O=C1CN(/N=C/c2ccc([N+](=O)[O-])o2)C(=O)N1`, the Potency was 19.3 µM (active) and 30.6 µM (active) and 21.1 µM (active).
Consider `CCCCC(CC)COC(=O)/C=C/c1ccc(OC)cc1` (stereo not drawn), for which the Potency entry was “inactive”.
In the case of `CC1(C)[C@@H]2CC[C@@]1(C)C(=O)C2`, the Potency result was “inactive”.
As for `Cc1cc(=O)n(-c2ccccc2)n1C`, the Potency entry is “inactive”.
With `NC(=O)c1cnccn1`, the Potency result was “inactive”.
For the molecule `Cc1ccccc1C(OCCN(C)C)c1ccccc1` (stereo not drawn), the Potency entry was “inactive”.

The values above are taken from PubChem BioAssay (Tox21).
